Laboratory results reported in PubChem BioAssay (EPA / NIEHS).
Where “and” joins values, the source holds several entries; their conditions need not be identical. Identical values can stand only once. Inconclusive results are not listed. The source holds several records for some structures; these can differ, active in one and inactive in another. Calls of active or inactive are those of the source. How the source made its calls: active means hit-call score of the fitted dose curve at least 0.9, where 1 is the maximum; inconclusive means response in the unintended direction; inactive means score below 0.9.

Legend:
[1] = biological target: sheep Cyclooxygenase-2 (Cox2), PTGS2 (gene 443460) (UniProt P79208); assay: NVS_ENZ_oCOX2: NovaScreen (NVS) Enzymatic Assay for sheep Cyclooxygenase-2 (Cox2) (AID 2283231)
Outline: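 Enzyme extracted from ovine placenta tested cell-free; activity read colorimetrically by absorbance 0.66 hour after dosing. Primary screen in duplicate at 25 uM; hits rerun as concentration series to 50 uM, loss of signal versus DMSO baseline.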

[2] = biological target: sheep Cyclooxygenase-1 (Cox1), PTGS1 (gene 443551) (UniProt P05979); assay: NVS_ENZ_oCOX1: NovaScreen (NVS) Enzymatic Assay for sheep Cyclooxygenase-1 (Cox1) (AID 2283239);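 further: actives reduce cyclooxygenase activity so potencies are for inhibitors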
Outline: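 Absorbance read-out of cyclooxygenase activity in a cell-free preparation from sheep seminal vesicles, taken 0.66 hour after dosing. Initial testing was in duplicate at 25 uM, and confirmatory testing was run in concentration series.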

[3] = tested on: guinea pig Leukotriene B4 Receptor (LTB4), gene 100379538; assay: NVS_GPCR_gLTB4: NovaScreen (NVS) G Protein-Coupled Receptor Assay for guinea pig Leukotriene B4 Receptor (LTB4) (AID 2283247)
Outline: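 Radioligand displacement on guinea pig spleen membranes, filter-based scintillation counting 2 h after dosing. Primary duplicate single point at 25 uM; hits over threshold (e.g. 30% inhibition) run in concentration-response up to 50 uM, DMSO baseline.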

[4] = biological target: human Vascular Endothelial Growth Factor Receptor 1 (VEGFR1), FLT1 (gene 2321) (UniProt P17948); assay: NVS_ENZ_hVEGFR1: NovaScreen (NVS) Enzymatic Assay for human Vascular Endothelial Growth Factor Receptor 1 (VEGFR1) (AID 2283226)
Outline: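 Cell-free assay of recombinant human VEGFR1 kinase with substrate, measured 1 h after dosing; fluorescence with electrophoretic mobility-shift separation of substrate and product, referenced to DMSO; primary screen at 25 uM in duplicate, actives then run in concentration series.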

[5] = biological target: human Vascular Endothelial Growth Factor Receptor 3 (VEGFR3), FLT4 (gene 2324) (UniProt P35916); assay: NVS_ENZ_hVEGFR3: NovaScreen (NVS) Enzymatic Assay for human Vascular Endothelial Growth Factor Receptor 3 (VEGFR3) (AID 2283229)
Outline: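 Cell-free recombinant VEGFR3 kinase reaction with fluorescent substrate, read 1 h after dosing by electrophoretic mobility shift separation of substrate and product. Single-concentration duplicate screen at 25 uM, then concentration-response up to 50 uM; loss of activity versus DMSO.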

[6] = biological target: human Protein Tyrosine Phosphatase Receptor Type M (PTPRM), PTPRM (gene 5797) (UniProt P28827); assay: NVS_ENZ_hPTPRM: NovaScreen (NVS) Enzymatic Assay for human Protein Tyrosine Phosphatase Receptor Type M (PTPRM) (AID 2283215)
Outline: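 Cell-free recombinant PTPRM with fluorogenic substrate; product separated from substrate by electrophoretic mobility shift and read by fluorescence, 1.33 h after dosing. Primary screen single concentration (25 uM) in duplicate; actives retested in concentration series; loss of signal versus DMSO.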

[7] = biological target: human Sirtuin 2 (SIRT2), SIRT2 (gene 22933) (UniProt Q8IXJ6); assay: NVS_ENZ_hSIRT2: NovaScreen (NVS) Enzymatic Assay for human Sirtuin 2 (SIRT2) (AID 2283217)
Outline: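 Cell-free recombinant human SIRT2, fluorescent substrate with product separated by electrophoretic mobility shift, 1 hr. Screened in duplicate at 25 uM; hits rerun singly in concentration-response up to 50 uM, relative to DMSO.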

[8] = biological target: human Sirtuin 3 (SIRT3), SIRT3 (gene 23410) (UniProt Q9NTG7); assay: NVS_ENZ_hSIRT3: NovaScreen (NVS) Enzymatic Assay for human Sirtuin 3 (SIRT3) (AID 2283222)
Outline: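 Cell-free enzyme assay with recombinant protein and fluorescent substrate, product separated by electrophoretic mobility shift; read 1 hour after dosing. Screened in duplicate at 25 uM, then singleton concentration-response up to 50 uM; loss of signal versus DMSO.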

[9] = biological target: human Tropomyosin Receptor Kinase A (TRKA), NTRK1 (gene 4914) (UniProt P04629); assay: NVS_ENZ_hTrkA: NovaScreen (NVS) Enzymatic Assay for human Tropomyosin Receptor Kinase A (TRKA) (AID 2283224)
Outline: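 Recombinant human TrkA activity read after 1 h by fluorescence with electrophoretic mobility shift separating substrate and product. Primary screen in duplicate at 25 uM; actives were rerun in concentration-response up to 50 uM. Loss of signal versus DMSO.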

[10] = biological target: human Vascular Endothelial Growth Factor Receptor 2 (VEGFR2), KDR (gene 3791) (UniProt P35968); assay: NVS_ENZ_hVEGFR2: NovaScreen (NVS) Enzymatic Assay for human Vascular Endothelial Growth Factor Receptor 2 (VEGFR2) (AID 2283230)
Outline: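 Cell-free recombinant VEGFR2 kinase, fluorescent substrate with electrophoretic mobility-shift separation; read 1 h after dosing. Screened at 25 uM in duplicate, hits to concentration-response up to 50 uM; loss-of-signal versus DMSO.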

[11] = biological target: Adenosine receptor A1 (Bos taurus) (UniProt P28190); assay: NVS_GPCR_bAdoR_NonSelective: NovaScreen (NVS) G Protein-Coupled Receptor Assay for bovine Adenosine Receptor (AdoR), Non-selective Binding (AID 2283244)
Outline: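 Bovine striatal membranes, radioligand displacement binding, 1 h after dosing, filter-based scintillation counting. Screened in duplicate at 25 uM, then concentration-response up to 50 uM; loss of specific binding relative to DMSO.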

[12] = biological target: rat Constitutive Nitric Oxide Synthase (CNOS), Nos1 (gene 24598) (UniProt P29476); assay: NVS_ENZ_rCNOS: NovaScreen (NVS) Enzymatic Assay for rat Constitutive Nitric Oxide Synthase (CNOS) (AID 2283236)
Outline: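 Enzyme activity in rat brain membrane preparation, read 1 h after dosing by filter-based radiometric scintillation counting. Primary screen in duplicate at 25 uM; actives (e.g., ≥30% inhibition) then run in concentration-response up to 50 uM.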

[13] = biological target: rabbit Imidazoline 2 Central (I2C), CKB (gene 100009085) (UniProt P00567); assay: NVS_ENZ_rabI2C: NovaScreen (NVS) Enzymatic Assay for rabbit Imidazoline 2 Central (I2C) (AID 2283228)
Outline: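 Rabbit brain membranes, cell-free; readout by filter-based scintillation counting 1.5 hours after dosing, loss of signal vs DMSO. Initial duplicate test at 25 uM, then concentration-response with 50 uM top concentration.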

[14] = biological target: human Sirtuin 1 (SIRT1), SIRT1 (gene 23411) (UniProt Q96EB6); assay: NVS_ENZ_hSIRT1: NovaScreen (NVS) Enzymatic Assay for human Sirtuin 1 (SIRT1) (AID 2283219)
Outline: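 Cell-free recombinant SIRT1 with a fluorescent substrate; substrate and product separated by electrophoretic mobility shift and read by fluorescence intensity, 1 h after dosing. Primary screen at 25 uM in duplicate; hits re-run in concentration-response up to 50 uM, relative to DMSO.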

[15] = biological target: human Rho Associated Coiled-coil Containing Protein Kinase 1 (ROCK1), ROCK1 (gene 6093) (UniProt Q13464); assay: NVS_ENZ_hROCK1: NovaScreen (NVS) Enzymatic Assay for human Rho Associated Coiled-coil Containing Protein Kinase 1 (ROCK1) (AID 2283214)
Outline: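 Cell-free recombinant human ROCK1 activity assay; fluorescent substrate and product separated by electrophoretic mobility shift, read 1 h after dosing. Screened in duplicate at 25 uM; loss of signal versus DMSO baseline scored as inhibition.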

[16] = biological target: human SRC Proto-Oncogene, Non-receptor Tyrosine Kinase (SRC), SRC (gene 6714) (UniProt P12931); assay: NVS_ENZ_hSRC: NovaScreen (NVS) Enzymatic Assay for human SRC Proto-Oncogene, Non-receptor Tyrosine Kinase (SRC) (AID 2283223)
Outline: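 Cell-free kinase activity assay with fluorescent substrate, product separated by electrophoretic mobility shift, read 1 h after dosing. Duplicate single point at 25 uM, then concentration-response up to 50 uM; loss of signal versus DMSO.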

[17] = biological target: rat Catechol-O-Methyl Transferase (COMT), Comt (gene 24267) (UniProt P22734); assay: NVS_ENZ_rCOMT: NovaScreen (NVS) Enzymatic Assay for rat Catechol-O-Methyl Transferase (COMT) (AID 2283235)
Outline: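 Cell-free enzyme activity with protein extracted from rat dorsal striatum, measured by HPLC with absorbance detection. Compounds screened at 25 uM in duplicate; actives then run in concentration-response up to 50 uM, loss of signal versus DMSO.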

Sequence of human Vascular Endothelial Growth Factor Receptor 2 (VEGFR2), KDR (gene 3791) (P35968 whole entry, looked up): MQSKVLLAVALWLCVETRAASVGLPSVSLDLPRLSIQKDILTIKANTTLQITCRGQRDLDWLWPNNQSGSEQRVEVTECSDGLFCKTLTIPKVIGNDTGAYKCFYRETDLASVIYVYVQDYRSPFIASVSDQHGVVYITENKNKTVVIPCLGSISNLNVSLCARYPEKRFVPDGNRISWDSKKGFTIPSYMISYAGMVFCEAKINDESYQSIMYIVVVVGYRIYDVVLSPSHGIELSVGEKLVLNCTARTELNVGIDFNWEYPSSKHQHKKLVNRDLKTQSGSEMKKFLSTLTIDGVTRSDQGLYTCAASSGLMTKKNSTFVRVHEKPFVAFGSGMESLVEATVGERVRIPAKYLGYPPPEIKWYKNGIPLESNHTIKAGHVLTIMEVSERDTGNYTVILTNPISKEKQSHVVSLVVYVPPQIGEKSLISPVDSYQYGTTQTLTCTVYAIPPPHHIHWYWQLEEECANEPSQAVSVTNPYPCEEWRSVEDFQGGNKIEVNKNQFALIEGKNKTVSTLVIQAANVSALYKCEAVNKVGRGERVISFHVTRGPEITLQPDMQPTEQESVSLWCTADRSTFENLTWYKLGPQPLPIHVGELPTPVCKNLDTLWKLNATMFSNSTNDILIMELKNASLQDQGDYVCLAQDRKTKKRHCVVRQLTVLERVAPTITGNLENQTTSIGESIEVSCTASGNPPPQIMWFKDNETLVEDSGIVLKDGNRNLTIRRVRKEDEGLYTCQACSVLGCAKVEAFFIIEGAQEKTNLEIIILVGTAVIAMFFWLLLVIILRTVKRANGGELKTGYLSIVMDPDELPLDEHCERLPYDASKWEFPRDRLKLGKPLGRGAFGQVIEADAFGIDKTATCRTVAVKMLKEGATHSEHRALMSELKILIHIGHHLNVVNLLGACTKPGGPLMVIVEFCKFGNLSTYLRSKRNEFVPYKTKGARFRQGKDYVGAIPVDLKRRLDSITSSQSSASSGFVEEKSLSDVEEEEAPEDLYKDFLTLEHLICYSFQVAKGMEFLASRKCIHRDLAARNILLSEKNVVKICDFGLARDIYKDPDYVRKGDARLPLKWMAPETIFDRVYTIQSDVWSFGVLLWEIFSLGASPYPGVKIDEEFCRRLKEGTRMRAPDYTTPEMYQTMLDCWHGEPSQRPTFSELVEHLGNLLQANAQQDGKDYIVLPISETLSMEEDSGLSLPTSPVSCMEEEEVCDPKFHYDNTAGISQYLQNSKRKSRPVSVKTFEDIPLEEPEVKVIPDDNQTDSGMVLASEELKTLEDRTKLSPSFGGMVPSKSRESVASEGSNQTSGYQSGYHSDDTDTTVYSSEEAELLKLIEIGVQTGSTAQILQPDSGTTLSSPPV
Sequence of human Sirtuin 1 (SIRT1), SIRT1 (gene 23411) (Q96EB6 whole entry, looked up): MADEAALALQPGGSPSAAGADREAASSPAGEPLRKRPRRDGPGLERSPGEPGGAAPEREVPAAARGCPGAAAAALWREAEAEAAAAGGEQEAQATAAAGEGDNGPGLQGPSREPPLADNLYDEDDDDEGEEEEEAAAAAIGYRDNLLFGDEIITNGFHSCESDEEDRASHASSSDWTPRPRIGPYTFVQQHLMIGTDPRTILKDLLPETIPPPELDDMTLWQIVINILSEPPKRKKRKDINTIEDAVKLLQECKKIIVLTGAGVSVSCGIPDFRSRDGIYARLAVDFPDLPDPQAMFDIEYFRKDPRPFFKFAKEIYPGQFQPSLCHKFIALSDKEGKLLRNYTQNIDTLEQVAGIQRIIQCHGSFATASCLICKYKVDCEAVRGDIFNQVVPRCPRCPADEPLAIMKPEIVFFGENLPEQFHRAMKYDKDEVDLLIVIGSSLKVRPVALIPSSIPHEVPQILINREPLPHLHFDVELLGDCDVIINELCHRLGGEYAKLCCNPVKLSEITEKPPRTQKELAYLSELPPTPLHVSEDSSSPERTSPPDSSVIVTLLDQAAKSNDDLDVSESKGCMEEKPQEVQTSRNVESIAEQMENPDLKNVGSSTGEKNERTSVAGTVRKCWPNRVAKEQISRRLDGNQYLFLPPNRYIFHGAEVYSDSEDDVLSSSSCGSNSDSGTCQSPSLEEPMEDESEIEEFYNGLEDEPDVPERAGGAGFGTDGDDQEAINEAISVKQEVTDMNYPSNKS
Sequence of human Vascular Endothelial Growth Factor Receptor 1 (VEGFR1), FLT1 (gene 2321) (P17948 whole entry, looked up): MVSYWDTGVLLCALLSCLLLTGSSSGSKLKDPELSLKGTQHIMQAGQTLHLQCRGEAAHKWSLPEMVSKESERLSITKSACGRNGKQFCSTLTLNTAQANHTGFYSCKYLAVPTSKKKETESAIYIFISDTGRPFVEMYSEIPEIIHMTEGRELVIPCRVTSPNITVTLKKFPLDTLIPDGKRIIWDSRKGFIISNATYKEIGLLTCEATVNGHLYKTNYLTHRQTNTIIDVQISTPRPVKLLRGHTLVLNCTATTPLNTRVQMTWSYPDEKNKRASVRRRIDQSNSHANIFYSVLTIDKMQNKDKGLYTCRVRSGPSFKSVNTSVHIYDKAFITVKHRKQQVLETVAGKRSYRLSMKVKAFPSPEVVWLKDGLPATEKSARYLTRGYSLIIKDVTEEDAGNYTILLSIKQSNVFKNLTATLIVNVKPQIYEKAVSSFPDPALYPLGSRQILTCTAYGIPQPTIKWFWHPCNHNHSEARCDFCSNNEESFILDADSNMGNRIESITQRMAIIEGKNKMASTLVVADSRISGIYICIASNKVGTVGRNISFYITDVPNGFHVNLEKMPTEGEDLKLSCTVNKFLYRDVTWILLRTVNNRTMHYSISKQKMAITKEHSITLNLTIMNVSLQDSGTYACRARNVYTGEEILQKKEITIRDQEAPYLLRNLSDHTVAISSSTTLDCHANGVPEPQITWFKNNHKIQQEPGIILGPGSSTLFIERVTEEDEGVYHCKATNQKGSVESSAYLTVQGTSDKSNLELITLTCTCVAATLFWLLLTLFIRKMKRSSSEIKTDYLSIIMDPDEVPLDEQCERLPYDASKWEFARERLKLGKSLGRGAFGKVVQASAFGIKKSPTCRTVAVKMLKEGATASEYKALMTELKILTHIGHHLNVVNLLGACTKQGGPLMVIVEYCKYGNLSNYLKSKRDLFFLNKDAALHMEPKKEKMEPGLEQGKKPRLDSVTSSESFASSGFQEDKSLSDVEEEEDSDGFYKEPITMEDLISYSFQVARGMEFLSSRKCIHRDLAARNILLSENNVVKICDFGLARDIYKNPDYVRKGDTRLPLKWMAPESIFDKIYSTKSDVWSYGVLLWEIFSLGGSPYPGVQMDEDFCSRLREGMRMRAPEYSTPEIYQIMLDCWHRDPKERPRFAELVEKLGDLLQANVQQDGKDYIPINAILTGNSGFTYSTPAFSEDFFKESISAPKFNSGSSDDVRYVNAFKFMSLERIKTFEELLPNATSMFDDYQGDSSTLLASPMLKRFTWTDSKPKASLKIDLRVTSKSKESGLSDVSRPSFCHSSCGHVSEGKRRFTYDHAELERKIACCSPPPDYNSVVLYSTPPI
Sequence of human Protein Tyrosine Phosphatase Receptor Type M (PTPRM), PTPRM (gene 5797) (P28827 whole entry, looked up): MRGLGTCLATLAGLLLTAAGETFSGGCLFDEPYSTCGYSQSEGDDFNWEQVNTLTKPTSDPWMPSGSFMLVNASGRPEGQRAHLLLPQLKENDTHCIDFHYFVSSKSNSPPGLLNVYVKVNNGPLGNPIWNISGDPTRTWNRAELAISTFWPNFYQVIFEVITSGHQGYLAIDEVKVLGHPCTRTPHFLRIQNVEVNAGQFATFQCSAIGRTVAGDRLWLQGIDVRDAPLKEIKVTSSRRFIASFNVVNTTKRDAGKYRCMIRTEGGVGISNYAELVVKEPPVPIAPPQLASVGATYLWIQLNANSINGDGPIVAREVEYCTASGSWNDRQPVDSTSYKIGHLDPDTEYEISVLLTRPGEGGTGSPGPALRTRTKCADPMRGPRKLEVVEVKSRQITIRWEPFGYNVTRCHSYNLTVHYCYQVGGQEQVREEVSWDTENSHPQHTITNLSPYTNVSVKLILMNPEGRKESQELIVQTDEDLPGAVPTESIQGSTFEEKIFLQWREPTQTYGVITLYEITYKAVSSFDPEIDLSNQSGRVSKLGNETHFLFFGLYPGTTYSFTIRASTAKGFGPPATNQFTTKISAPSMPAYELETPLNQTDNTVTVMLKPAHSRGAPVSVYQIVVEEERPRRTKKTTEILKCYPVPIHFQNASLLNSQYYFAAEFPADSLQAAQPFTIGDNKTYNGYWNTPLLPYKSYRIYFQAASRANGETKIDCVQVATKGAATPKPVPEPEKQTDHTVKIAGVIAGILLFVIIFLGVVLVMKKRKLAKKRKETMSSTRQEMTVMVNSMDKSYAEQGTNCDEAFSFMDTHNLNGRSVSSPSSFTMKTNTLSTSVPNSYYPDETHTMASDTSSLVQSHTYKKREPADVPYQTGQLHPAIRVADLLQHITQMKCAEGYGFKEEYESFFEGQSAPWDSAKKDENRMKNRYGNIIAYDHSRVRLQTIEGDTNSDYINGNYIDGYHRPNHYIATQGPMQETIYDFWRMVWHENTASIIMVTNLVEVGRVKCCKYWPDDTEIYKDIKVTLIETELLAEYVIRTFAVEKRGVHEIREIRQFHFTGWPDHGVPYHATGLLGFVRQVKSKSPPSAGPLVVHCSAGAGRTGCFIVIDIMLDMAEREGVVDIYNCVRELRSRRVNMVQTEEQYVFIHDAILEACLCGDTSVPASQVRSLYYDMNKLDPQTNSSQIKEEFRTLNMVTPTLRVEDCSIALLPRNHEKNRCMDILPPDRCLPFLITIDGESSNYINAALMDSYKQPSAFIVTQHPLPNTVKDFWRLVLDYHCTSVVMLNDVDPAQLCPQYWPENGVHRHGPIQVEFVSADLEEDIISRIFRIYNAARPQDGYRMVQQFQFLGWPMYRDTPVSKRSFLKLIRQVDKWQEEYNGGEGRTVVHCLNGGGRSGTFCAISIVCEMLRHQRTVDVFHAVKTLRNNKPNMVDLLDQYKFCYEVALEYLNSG

C[C@]12C[C@H](O)[C@H]3[C@@H](CCC4=CC(=O)CC[C@@]43C)[C@@H]1CC[C@@H]2C(=O)CO
outcome [1]: inactive
outcome [2]: inactive
outcome [3]: inactive

COCCO
outcome [4]: inactive
outcome [5]: inactive

Oc1ccc(C(c2ccc(O)cc2)C(Cl)(Cl)Cl)cc1
AC50 [6]: 46.5 µM (active)
AC50 [7]: 17 µM (active)
AC50 [8]: 19.4 µM (active)
AC50 [9]: 15 µM (active)

O=C(O)C1(C(=O)Nc2ccc(Cl)cc2Cl)CC1
AC50 [6]: 12.4 µM (active)
AC50 [5]: 14.9 µM (active)
outcome [10]: inactive

N[C@@H](Cc1cc(I)c(Oc2ccc(O)c(I)c2)c(I)c1)C(=O)O
AC50 [10]: 6.72 µM (active)
AC50 [11]: 3.2 µM (active)

COC(=O)c1cccc(C)c1S(=O)(=O)NC(=O)Nc1nc(OCC(F)(F)F)nc(N(C)C)n1
AC50 [11]: 5.12 µM (active)

COC(=O)c1ccc(CNS(C)(=O)=O)cc1S(=O)(=O)NC(=O)Nc1nc(OC)cc(OC)n1
AC50 [12]: 7.99 µM (active)

CCCCC(CC)CN1C(=O)C2C3C=CC(C3)C2C1=O (configuration not stated)
outcome [13]: inactive

S=C([S-])NCCNC(=S)[S-].[Mn+2]
AC50 [6]: 8.13 µM (active)
AC50 [7]: 14.1 µM (active)
AC50 [14]: 15.4 µM (active)
AC50 [8]: 7.6 µM (active)
outcome [13]: inactive
AC50 [10]: 13.8 µM (active)

S=C(S)NCCNC(=S)S.[Mn+2].[S-]C([S-])=NCCN=C([S-])[S-].[Zn+2]
outcome [15]: inactive
AC50 [7]: 4.58 µM (active)
outcome [7]: inactive
AC50 [14]: 3.63 µM (active) and 4.01 µM (active) and 3.03 µM (active)
AC50 [8]: 25 µM (active)
outcome [8]: inactive
AC50 [16]: 1.47 µM (active)
AC50 [9]: 22.1 µM (active)
AC50 [4]: 7.01 µM (active)
outcome [4]: inactive
AC50 [13]: 1.34 µM (active)
outcome [13]: inactive
AC50 [5]: 2.42 µM (active) and 1.31 µM (active)
AC50 [10]: 4.23 µM (active) and 3.35 µM (active)
AC50 [1]: 12.5 µM (active)
AC50 [17]: 21.1 µM (active)
outcome [2]: inactive

CC(=O)[C@H]1CC[C@H]2[C@@H]3CCC4=CC(=O)CC[C@]4(C)[C@H]3CC[C@]12C
AC50 [2]: 17.7 µM (active)

COc1nc(C)nc(NC(=O)NS(=O)(=O)c2ccccc2OCCCl)n1
outcome [6]: inactive
